PubChem BioAssay (NCATS)
Results filed as inconclusive are left out. Active and inactive are the calls of the source. Calls come from the whole dose curve; as a rule, active = well fitted curve in the direction sought with a large enough effect; inconclusive = small, poorly fitted or top-dose-only effect, or another doubt; inactive = no such curve, though single readings can be large; an effect the other way counts as inactive or inconclusive.

Assays:
[1] = target: Cellular tumor antigen p53 (Homo sapiens) (UniProt P04637); experiment: Primary qHTS for small molecule compounds that upregulate eGFP-tagged delta133p53alpha (in N-terminal) cells. (AID 2060322); conditions: NCI-H358 eGFP-delta133p53alpha fluorescence, 24 h; activation: hits give high values;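 note: cells pre-induced with doxycycline then dosed without doxycycline; series mostly up to about 56 µM; 0% = DMSO vehicle and 100% = reference activator; nearly all actives have a fitted effect of over 75% in size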
Outline: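 NCI-H358 cells pre-induced 24 h with 10 ng/ml doxycycline for eGFP-delta133p53alpha, plated dox-free and exposed 24 h at 37C to titrated compounds. Fixed, Hoechst-stained; gated GFP peak intensity by laser scanning cytometry, normalized to DMSO (0%) and 57.5 uM 5-azacytidine (100%).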

[2] = target: Aldehyde dehydrogenase, mitochondrial (Homo sapiens) (UniProt P05091); experiment: qHTS for Inhibitors of the Aldehyde Dehydrogenase Family (ALDH2) Primary screen (AID 2061308);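 note: plate controls were vehicle for no effect and reference inhibitor for full effect; nearly all actives have a fitted effect of over 55% in size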
[3] = target: Retinaldehyde dehydrogenase 3 (Homo sapiens) (UniProt P47895); experiment: qHTS for Inhibitors of the Aldehyde Dehydrogenase Family (ALDH1A3) Primary screen (AID 2061315);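 note: plate controls were DMSO vehicle for no effect and reference inhibitor for full effect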

Sequence of Cellular tumor antigen p53 (Homo sapiens) (P04637 whole entry, looked up): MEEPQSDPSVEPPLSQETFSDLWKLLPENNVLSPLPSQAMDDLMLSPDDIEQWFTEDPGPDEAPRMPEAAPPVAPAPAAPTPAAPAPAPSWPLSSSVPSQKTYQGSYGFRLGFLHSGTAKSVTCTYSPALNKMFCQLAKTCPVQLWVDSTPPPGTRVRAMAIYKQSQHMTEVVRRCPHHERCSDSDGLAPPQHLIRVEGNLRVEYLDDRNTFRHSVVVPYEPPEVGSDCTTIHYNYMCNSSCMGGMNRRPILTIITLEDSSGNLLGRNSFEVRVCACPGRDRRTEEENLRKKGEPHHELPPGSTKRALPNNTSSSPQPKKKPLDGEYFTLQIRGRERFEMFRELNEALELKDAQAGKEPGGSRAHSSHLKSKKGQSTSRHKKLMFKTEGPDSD

COc1cc(O)cc(C)c1C(=O)O[C@@H]1[C@H](O)[C@@H](CO)O[C@H]1n1ccc(=O)[nH]c1=O
inactive: activation [1] 11.5% | Potency [2] | Potency [3]

N#CC1C(=O)Nc2scc(-c3ccc(-c4ccccc4O)cc3)c2C1=O (configuration not stated)
inactive: activation [1] 17% | Potency [2] | Potency [3]

NC(=O)C(O[C@@H]1O[C@H](CO[C@@H]2O[C@H](CO)[C@@H](O)[C@H](O)[C@H]2O)[C@@H](O)[C@H](O)[C@H]1O)c1ccccc1 (some centres not stated)
inactive: activation [1] -6.11% | Potency [2] | Potency [3]

COc1c(O[C@@H]2O[C@H](CO)[C@@H](O)[C@H](O)[C@H]2O)c(CCC(=O)O)cc2ccoc12
inactive: activation [1] -7.63% | Potency [2] | Potency [3]

COc1cc(-c2ccc(O)cc2)c(OC)c(O)c1C1=CC(=O)OC1CC(=O)O (configuration not stated)
inactive: activation [1] 13.7% | Potency [2] | Potency [3]

CN1C(=O)N(c2cc(Cl)cc(Cl)c2)C(=O)[C@@]1(C)Cc1ccc(Br)cc1
inactive: activation [1] 5% | Potency [2] | Potency [3]

CC1(C)CCCC2(C)C(C(=O)O)=CCC12 (configuration not stated)
inactive: activation [1] -24.4% | Potency [2] | Potency [3]

CC1(C)CCCC2(C)C1C(O)C=C(CO)C2(O)C(=O)O (configuration not stated)
inactive: activation [1] -13.7% | Potency [2] | Potency [3]

C[C@@H]1O[C@@H](O[C@H]2[C@H](O)[C@@H](O[C@@H]3O[C@H](CO)[C@H](O)[C@H](O)[C@H]3O)[C@H](O[C@H]3CC[C@@]4(C)C(CC[C@]5(C)C4CC=C4[C@@H]6CC(C)(C)CC[C@]6(C(=O)O[C@@H]6O[C@H](CO)[C@@H](O)[C@H](O)[C@H]6O)CC[C@]45C)C3(C)C)O[C@@H]2C(=O)O)[C@H](O)[C@H](O)[C@H]1O (some centres not stated)
inactive: activation [1] 5.34% | Potency [2] | Potency [3]
